# Source: PubChem BioAssay
# SW480 rerep: induces DNA re-replication in SW480 colon adenocarcinoma cells. SW480 DNA re-replication, Hoechst DNA content imaging, 48 h. Potency, µM (top dose mostly 46.1 µM), inactives show at the top dose re-replication activation, actives largely listed as activators. hit rate 1.8% among 340,000. AID 624297; also: % of control where 0% means no effect; nearly all actives have a fitted effect of over 55% in size
#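 Quantitative HTS format with DMSO vehicle controls; 48 hr drug incubation at 37 C, then 40 min Hoechst staining and scanning imager measurement at 405 nm excitation.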
# HT1080 IDH1KD tx: HT-1080 IDH1 knockdown cell toxicity (counter line); hit rate 2% among 360,000; AID 686971; HT-1080 IDH1 knockdown viability, ATP luminescence, 48 h; Potency, µM (series often up to 46.1 µM), inactives show top-dose activity, negative = toxicity, hits mostly cytotoxic;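 also: 0% = DMSO wells and -100% = cell-free medium wells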
#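 Using the IDH1-knockdown HT-1080 line run in the same batch and compound series as the NT line, viability after 48 h at 37 °C was determined by CellTiter-Glo luminescence and expressed as % activity.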
# KB-3-1 tox: kills parental KB-3-1 adenocarcinoma cells | KB-3-1 viability, CellTiter-Glo ATP luminescence, 72 h | AID 1347075 | Potency, µM (series often up to 46.1 µM), most hits filed as cytotoxic | hit rate 1.4% among 400,000; also: % is scaled to controls: 0 for no effect and ±100 for the full control effect; nearly all actives have a fitted effect of over 60% in size
#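 Here the drug-naive KB-3-1 line serves as comparator for MDR sub-line selectivity; cells received compound titrations, 72 h at 37 °C, then CellTiter-Glo readout.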
# KB-V1 MDR tox: kills drug-selected multidrug resistant KB-V1 cells; KB-V1 MDR cells viability, CellTiter-Glo, 72 h; Potency, µM (titrated, usually from 46.1 µM), actives largely listed as cytotoxic; hit rate 3.4% among 400,000; AID 1347076; also: % is scaled to controls: 0 for no effect and ±100 for the full control effect; nearly all actives have a fitted effect of over 60% in size
#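 Luminescent ATP read-out (CellTiter-Glo, 10 min) measures survival of drug-selected KB-V1 MDR cells after 72 h, 37 degrees C compound exposure. Medium: phenol-red-free DMEM, 10% FBS. Values from fitted concentration-response curves.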
# MCF10A rerep: induces DNA re-replication in MCF 10a normal breast cells; hit rate 2.9% among 350,000; Potency, µM (highest dose often 46.1 µM), for inactives: at the top dose activity, positive = re-replication, most hits filed as activators; MCF 10A DNA re-replication, Hoechst nuclear intensity, 48 h; also: % of control where 0% means no effect; nearly all actives have a fitted effect of over 50% in size
# HT1080-NT tox: kills 2HG-producing HT-1080-NT fibrosarcoma cells; HT-1080-NT fibrosarcoma viability, CellTiter-Glo ATP luminescence, 48 h; Potency, µM (titrated, usually from 46.1 µM), for inactives: top-dose activity, negative = less viability, usual class: cytotoxic; hit rate 1.6% among 360,000;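 also: NT is the 2HG producing partner of a matched IDH1 knockdown line; 0% = DMSO-treated cells and -100% = media-only wells without cells; nearly all actives have a fitted effect of over 55% in size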
#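 Fibrosarcoma NT cells, 750 per well in 5% FBS RPMI, were exposed to compound for 48 hours. Viability: CellTiter-Glo luminescence.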
# Numbers without * were called inactive; i = inactive; ? = inconclusive; · = not tested or not shown; ! = not confirmed by another sample. Shown are actives, neighbours in structure and some others; about 8% of the full set was active somewhere. Calls follow the shape of the dose curve; as a rule, active = well fitted curve in the direction sought with a large enough effect; inconclusive = small, poorly fitted or top-dose-only effect, or another doubt; inactive = no such curve, though single readings can be large; an effect the other way counts as inactive or inconclusive. Potency is read from the fitted curve at half-maximal effect.
SMILES,SW480 rerep,HT1080 IDH1KD tx,KB-3-1 tox,KB-V1 MDR tox,MCF10A rerep,HT1080-NT tox
C/C(CCc1ccccc1)=N\NC(=O)C(=O)Nc1cccc(Cl)c1,7.4%,-0.1%,i,i,0.259µM*,0.9%
Oc1ccccc1C1CC(c2cccs2)=NC(c2ccc(Cl)cc2)N1 (centres undefined),18.4µM*,?,?,i,4.61µM*,?
Cc1nccn1CC(O)Cn1c2ccccc2c2ccccc21 (centres undefined),-11.2%,-24.9%,i,i,20.6µM*,?
CC1(S(=O)(=O)O)CC(=O)c2ccccc2C1=O (centres undefined),14.6µM*,20.6µM*,?,i,?,18.4µM*
O=C(c1ccc(CSc2ccc(Cl)cc2)o1)N1CCOCC1,·,1.0%,i,i,·,9.2%
COc1cccc(/C=C2/SC(=S)N(CCC(=O)N3CCOCC3)C2=O)c1,9.4%,?,16.4µM*,?,?,-16.7%
O=C(N/N=C/c1cccs1)c1cc(C2CC2)nc2ccccc12,18.4µM*,?,18.4µM*,?,8.2µM*,?
O=C(N/N=C/c1c[nH]c2ccccc12)c1cc(Br)ccc1O,?,-28.9%,i,i,1.5%,?
CCCN1CC=C2C(C#N)=C(N)C(C#N)(C#N)C(c3cccc(OC)c3OC)C2C1 (centres undefined),-2.9%,-3.8%,i,?,12.5%,-2.3%
CCCCOc1cc(C(=O)NCCN(CC)CC)c2ccccc2n1,-48.6%,?,i,?,11.6µM*!,?
CCCCn1cnc2c(SCc3ccccc3)nc(N)nc21,-5.9%,-5.8%,i,i,0.9%,-1.4%
CC(C)c1ccc(N2C(=O)CSC23C(=O)N(Cc2cccc(F)c2)c2ccccc23)cc1 (centres undefined),·,·,20.6µM*,13µM*,·,·
COC(=O)c1c(NC(=O)c2ccccc2)sc2c1CC(C)(C)NC2(C)C,0.2%,-0.2%,i,i,0.7%,-3.1%
CCOc1ccccc1C1C(C(=O)Nc2ccccc2OC)=C(C)Nc2nc3ccccc3n21 (centres undefined),·,·,i,i,·,·
O=C(Nc1ccc2c(c1)CCC2)c1ccc(F)cc1,-1.8%,0.0%,i,i,2.6%,4.4%
Cc1cccc(NC(=O)CCc2ccc(N3C(N)=NC(N)=NC3(C)C)cc2)c1,·,0.461µM*,i,?,·,1.03µM*
COc1cc2c3c(c1OC)-c1cc4c(cc1CC3(C#N)N(C(=O)c1ccccc1)CC2)OCO4 (centres undefined),0.3%,-5.6%,i,3.26µM*,9.8%,2.4%
COc1cc(SC)ccc1C(=O)Nc1nc2ccccc2[nH]1,-1.8%,1.46µM*,2.91µM*,?,10.0%,1.64µM*
CCn1cc(C(=O)N2CCc3ccccc3C2)c(=O)c2cc(S(=O)(=O)N3CCCCC3)ccc21,-324.6%,·,·,·,?,·
COc1ccc(C(=O)Nc2nnc(SCc3cc(=O)c4cc(C)cc(C)c4[nH]3)s2)cc1,·,·,i,i,·,·
COc1ccc2c(CNCCc3cccs3)c(C(=O)O)n(Cc3cccc(F)c3)c2c1,·,·,i,i,·,·
Cc1nnc(SCC(=O)Nc2cccnc2Cl)s1,-273.1%,2.7%,i,i,-2.2%,6.4%
Cc1ccc(OCc2cc(C(=O)N3CCN(c4ccccc4)CC3)no2)cc1C,?,-2.9%,i,?,-2.9%,4.4%
CC1CCCN(CCCNC(=O)c2cc3c(s2)-c2ccccc2OC3)C1 (centres undefined),?,?,?,i,?,20.6µM*
